The supplement of paper PMC6555819

Experiments:
Experiment in all cases: PBM binding z-score (relative to random genomic background probes); higher = stronger binding; sequences stand for … in GC…GCGATTGACAGCGTAGAATGAAGG
[1] = tested on: RARb homodimer (NR concentration 270 nM)
Procedure, shortened: (§1)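 Ligand-free nuclear receptor dimers were bound for 1 h to custom Agilent 4×180K protein-binding microarrays. Detection used antibodies against each partner (one per run). Binding z-scores rest on regression-normalized fluorescence, with random background probes as the reference.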

[2] = tested on: RARg:RXRa (NR concentration 270 nM, RXRa partner concentration 90 nM)
Procedure, shortened: as §1

[3] = tested on: RARg homodimer (NR concentration 270 nM)
Procedure, shortened: as §1

[4] = tested on: RXRa DBDmut IVT, anti-RXR (DBD mutation: RXRa K156A/R161A, NR concentration 90 nM)
Procedure, shortened: as §1

[5] = tested on: RXRa homodimer (NR concentration 180 nM)
Procedure, shortened: as §1

[6] = tested on: THRa:RXRa (NR concentration 90 nM, RXRa partner concentration 90 nM)
Procedure, shortened: as §1

[7] = tested on: THRa homodimer (NR concentration 90 nM)
Procedure, shortened: as §1

[8] = tested on: VDR homodimer (NR concentration 270 nM)
Procedure, shortened: as §1

Sequence	PBM binding z-score [1]	PBM binding z-score [2]	PBM binding z-score [3]	PBM binding z-score [4]	PBM binding z-score [5]	PBM binding z-score [6]	PBM binding z-score [7]	PBM binding z-score [8]
TATACAGGGTCAAAGGCCAGAGTCCGAATGTCGA	3.69	5.63	4.75	2.69	6.54	3.62	0.963	2.67
AGAATGAGGTTATTAAGAGCAGGGAATTGCGGTC	1.16	1.1	0.698	2.01	1.48	2.14	0.798	1.21
ATTTCTAGGTAAAAGTTCAGTGAATCCCGAGGAT	2.3	2.15	2.03	1.21	1.88	1.64	0.543	2.1
CCAACTGGGGCATAAGGTTACCATAAGCCAGCCC	1.68	1.52	1.12	-0.33	1.24	1.97	1.29	0.0835
TCTTGTTGGTCAAAGGTCACACACTCGAAATGCG	5.33	7.36	6.57	2.02	8.27	4.21	2.56	3.06
CTGACTGGGGCAGAAAGGTTACCATACCATCCGG	2.57	2.08	1.66	-0.154	1.88	1.34	-0.00368	0.339
CCTACTGGGCCAAAGGTCATTGAATCCAATGCTC	4.89	5.95	4.83	1.05	6.52	3.56	0.752	2.23
GTACCAAGGTGAATAGGTCTTTGATGAGTAGGCG	1.13	1.15	0.913	0.00774	0.832	1.3	0.641	0.178
TCCTGTAGATCAGCAGGTTAAGAAAGCTGGCCAA	-0.00726	-0.0905	-0.286	0.636	0.412	0.129	-0.526	-0.526
CCGACTGGGGCAGAAAGGTTACCAGACCATCCGG	2.18	1.75	1.28	-0.651	1.71	0.99	-0.742	-0.568
TATACAGGGTCAAAGGCCAGAGTACGAATGTCGA	3.67	5.46	5.12	3.02	6.7	3.76	0.87	3.4
CCGACTGGGGCAGAAAGGTTACCATGCCATCCGG	2.33	1.54	1.08	-1.07	1.72	1.05	-0.541	-0.201
TCTTGTAGAACAAGCAGGTTAAGAAAGCCTGAGT	0.0404	-0.0958	-0.255	0.567	0.349	0.0268	-0.349	-0.0601
CGATCTAGGTCAAGGACAGTGAATCTCCGCACGC	2.75	3.6	4.45	1.55	2.2	3.07	2.46	0.43
TCGAGTAGGTTATGGGCATTCAGAATGGCGTCGA	-0.0176	-0.0222	-0.106	-0.148	0.459	-0.261	-0.66	-0.437
ATCGAAAGGTCCTGAGGTGAGTATACAGAAAGGC	1.02	1.36	0.977	-0.513	1	1.98	0.778	-0.0485
CCTATAAGTTGACCATAAGGGCAACCGAAGCTCG	2.31	2.2	1.31	0.769	0.942	2.44	1.2	1.32
CCTACTGGGCCAAGGTCGTTGATCAGTCAAAGCA	0.763	0.488	0.541	-0.262	0.465	1.31	0.184	1.19
ATCTCTAGGTAACCAAGTTCAGCGAATGCCGAAC	1.63	1.03	1.06	0.597	0.733	1.51	0.797	2.79
TCTTGTAGATCAACAGGAGGTTGAGAAAGATCGA	-0.533	0.156	-0.228	0.313	0.301	-0.174	-0.919	-0.475
CCTACTGGGCCAAAAAGGTGATTGATGCCGATAA	0.483	0.0442	0.047	-0.635	-0.0112	0.0456	-0.353	-0.114

Sequence	PBM binding z-score [1]	PBM binding z-score [2]	PBM binding z-score [3]	PBM binding z-score [4]	PBM binding z-score [5]	PBM binding z-score [6]	PBM binding z-score [7]	PBM binding z-score [8]
CCTAGCAGGCGAATCTGGGTCACTCAAGGCTTGA	1.53	0.494	0.428	0.0113	0.669	2.71	0.222	-0.316
CCTGCTAGGTTAATGGTCAGCTAAAGCAGCTCGC	0.863	0.422	0.563	0.452	0.173	0.215	-0.284	-0.175
GATACAGGGTCAGCAAGAGGCCAGAGTATGGAAA	3.45	6.61	4.76	1.16	4.52	3.21	0.361	0.548
GCTAGCAGGCCACTTGGGTCACTCAATGACGGGC	2.08	1.11	1.41	-0.454	0.892	1.67	0.36	0.24
AGAACGAGGGCAATGAGTTGATACCACGGGTGGC	0.985	1.02	1.7	2.06	0.987	0.993	-0.484	3.27
ATCTCTAGATAAAGATAGTTCAGTGAATGCAAAT	0.48	0.16	0.499	-0.299	0.282	0.263	-0.124	0.668
TCTGCTAGGTCTGTTGGTCAGCTAACGAGCTGCC	-0.195	-0.258	-0.599	0.00538	-0.403	-0.454	-0.978	-1.23
TCATATTGGTAAAAGGTGAAAGTCGGTGTGGTAA	2	1.24	0.709	1.66	1.99	1.62	0.665	0.829
TCTAGTTGCTCACGGAGGTCACACACGACGGGTA	4.16	4.02	3.73	1.11	4.32	3.46	2.22	2.06
AGAACAAGGGCAATGAGTTGATAGCACGGGTGGC	0.907	1.1	1.4	1.14	0.654	0.418	-0.2	2.73
AGTACGAGGGCAATGAGTTGATAGCACGGGTGGC	1.2	1.06	1.62	2.1	0.711	1.07	-0.111	2.98
CGTCAAAGTGCAACTAAGGTAACGTAAAGCACGC	1.18	1.58	1.59	1.13	0.815	4.99	1.18	0.128
GCTGCTAGGTCAGGTTTGTCAGCTAACGGGTACG	2.21	2.03	2.94	0.952	0.681	1.48	0.489	0.755
ATACCATGGTGATCGTGAGGTCGTTGATACTAAC	1.18	0.425	0.264	0.547	0.893	2.48	1.85	2.87
AGTCAAAGTTCACTTGGTAACGTAAGATTCAGCT	3.71	4.88	5.66	4.24	3.44	1.6	-0.48	4.05
CATCCAAGGTCAAGGTCAGTGAAAGAGACTCGAA	5.3	6.9	7.48	3.81	6.28	4.48	3.62	3.23
TCATATAGGTAATCCAGGTGAAAGTCGGCATCTA	0.511	0.501	0.455	1.5	0.995	2.41	1.35	0.168
CAGCCGAGGTCAGGGCCAGTATAGGAGGAACGTT	3.81	5.52	5.53	2.15	5.24	3.92	1.97	1.53
GGAAGGAGGGCAAGTTGATAGCAGAGTTTGATGG	2.04	1.51	1.88	0.971	0.655	1.08	1.12	2
CCTAGTTGGTCAGGAGGTCAAACACCGGATATGA	4.15	5.37	4.68	1.15	5.72	3.5	1.99	3.16
GCTCGGAGCACAAGGTCAGAGCTTTGTCCGTAGA	2.85	2.63	2.19	0.228	2.25	2.75	0.948	0.184

Sequence	PBM binding z-score [1]	PBM binding z-score [2]	PBM binding z-score [3]	PBM binding z-score [4]	PBM binding z-score [5]	PBM binding z-score [6]	PBM binding z-score [7]	PBM binding z-score [8]
TCTAGCAGGCCAGAAGGTCACTCAAGAGGTACGG	3.87	3.95	3.46	0.459	3.15	2.28	0.225	1
TAGCCTAGGTCATTCACGGGCCAGTATAGAAAGC	2.73	4.9	4.23	1.96	2.7	2.91	0.437	1.43
CGAACTAGGTCATAACAGGACAGTGAAGGATGAT	2.36	3.28	3.91	1.66	2.37	4.04	0.443	0.892
CGAACTAGGGCAAGGACAGTGAATCTCCGCACGC	0.945	0.544	1.17	0.123	0.145	1.09	0.786	0.0219
ATATGTAGGTTACATCAGGGTCATTCAGGCTATG	3.47	4.16	2.29	1.46	4.28	4.05	2.29	3.17
CGTCCAAGGTCAATGGTAGGTCAGTGAAAGCATT	5.21	7.79	6.78	3.44	5.41	4.33	2.72	2.73
CAAACTAGGTCAACGGAAGGTCAAAGTCCGCATG	5.37	8.1	6.98	2.17	5.99	4.24	2.34	3.65
GCGACTGGGGCAAAGCAGGTTACCTTAAGGTTGG	0.957	0.509	0.229	-0.0758	0.238	3.21	1.82	-0.116
GGAGCGAGGGCAAGTTGATAGCAGAGTTTGATGG	1.55	1.41	1.95	2.04	0.51	0.876	0.0322	1.48
ACAGACTGGTGATGAAGGTAACTCAGGCTATCAT	-0.356	-0.329	0.0364	-0.417	-0.393	0.478	-0.264	-0.921
TAGCCAAGGTCATTGGGCCAGTATAGTACGCATC	4.21	5.55	5.5	3.08	5.46	4.06	2.04	3.47
AGAATGAGGTTATACGAAGATCAGGGAAGAAAGT	0.559	1.71	1	1.38	2.09	2.01	0.403	0.752
ACAGACAGGTGAGTGAAGGTAACACAGCTGGACG	0.48	0.416	0.789	-0.436	0.647	1.87	-0.183	-0.21
CGTCCAAGGTCATAGGAGGGCAGTGAAGACAGAT	4.01	5.77	5.89	3.81	5.44	4.83	2.17	3.3
TCTTGTAGATCAACAGGAGGTTAAGGAAGATCGA	0.564	0.698	0.308	0.0925	0.861	0.777	-0.373	-0.358
CCTCGGAGGACAACAGGAAGTCAGAGCTGCCAGA	0.0796	0.396	1.06	0.139	-0.479	0.205	-0.14	-0.542
TCTCGGAGGACACGAAGGCCAGAGCTTTCCAGAG	1	0.605	1.84	0.482	0.00493	1.43	0.215	-0.212
GCTCGGAGGACAAGGTCAGAGTTTTGTCCGTAGA	3.25	3.1	3.94	0.706	2.55	3.11	1.72	0.974
AGAATGAGGTTATACGTAGATCAGCGAAGAAAGT	0.428	1.76	0.909	1.41	2.13	1.99	0.0645	0.803
AGTCAAAGTTCACTAGGTAACGTACGATTCAGCT	4.12	4.87	5.61	4.41	3.85	2.2	0.165	4
TTACCAAGGTGAGCTGAGGCCGTTGATCCAACTC	0.505	-0.177	-0.0104	-0.748	-0.163	3.6	0.533	-0.339
